Measurements as given in PubChem BioAssay.
Activity calls are given as the source filed them. No stated cut-off is given here; in the data, active means inhibition above about 33%; inactive means the rest.

Assay: VP16 transactivation reporter inhibitors, counter-screen for LRH-1 inverse agonist project, cell-based, luminescence, high throughput (AID 651615)
Conditions: Gal4-VP16 luciferase reporter cells, at 3.6 µM, hits give high values

SMILES	inhibition
C[C@@H]1CN([C@@H](C)CO)S(=O)(=O)c2ccc(-c3ccc(C#N)cc3)cc2O[C@@H]1CN(C)Cc1ccccn1	-14.3% (inactive)
Cc1onc(-c2ccccc2Cl)c1-c1nc(-c2ccncc2)no1	18.2% (inactive)
Cc1cc(C(=O)CSc2nnnn2C)c(C)n1CCc1ccc(F)cc1	-3.7% (inactive)
Cc1cc(=O)oc2cc(O)cc(OCc3ccccc3)c12	-8.41% (inactive)
Clc1ccc(Cn2ncc3c(NCc4ccccc4)ncnc32)cc1	14.4% (inactive)
NC(=S)N/N=C/c1ccc(-c2ccc([N+](=O)[O-])cc2)o1	13.5% (inactive)
COc1cc2c(cc1OC)-c1c(OC)c(OC)cc3ccnc(c13)C2=O	25.4% (inactive)
COc1ccc(NC(=O)CSc2nnc3ccc(-c4cccnc4)nn23)cc1OC	-8.78% (inactive)
O=Cc1ccc(N2CCCCCC2)cc1	-13.3% (inactive)
CC1(c2ccc3ccccc3c2)NC(=O)N(CC(=O)N2CCN(Cc3ccc(C#N)cc3)CC2)C1=O (stereo not given)	53.5% (active)
CCOC(=O)c1ccc(N=Cc2cnc(N)nc2N)cc1	3.32% (inactive)
O=C(CSc1ncccc1-c1nc2ccccc2[nH]1)Nc1ccc2c(c1)OCCO2	-15.5% (inactive)
CCOc1ccc(CCNC(=O)COC(=O)c2ccc(F)c(S(=O)(=O)N3CCOCC3)c2)cc1OCC	-3.82% (inactive)
CCOc1cc(/C=N/Nc2nnc(C)n2N)ccc1O	2.17% (inactive)
COC(=O)c1ccc(NC(=O)CN2CCN(S(=O)(=O)c3cc(Cl)ccc3OC)CC2)cc1	7.76% (inactive)
O=C(O)c1c[nH]c2c([N+](=O)[O-])cccc2c1=O	5.89% (inactive)
Cc1cc(/C=N/n2cnnc2)c(C)n1-c1ccc(OCc2ccc(Cl)cc2)cc1	31.2% (active)
Cc1onc(-c2c(F)cccc2Cl)c1C(=O)c1ccc(F)cc1	-8.21% (inactive)
Cc1[nH][nH]c(=O)c1N=Nc1ccc(S(N)(=O)=O)cc1	6.39% (inactive)
CCOc1cc(/C=C2\C(=N)N3N=C(C)SC3=NC2=O)ccc1OCCOc1cccc(OC)c1	6.87% (inactive)

SMILES	inhibition
O=C(N/N=C/c1ccc([N+](=O)[O-])s1)C(O)c1ccccc1 (stereo not given)	-11.9% (inactive)
O=C(C(Cl)c1ccccc1)N1CCOCC1 (stereo not given)	-10.2% (inactive)
COCCn1c(SCC(=O)Nc2ccc(C(C)=O)cc2)nnc1-c1ccco1	-1.99% (inactive)
CC(=O)Oc1ccc2oc(=O)c3c(c2c1)CCCN3C(=O)CN1CCN(c2ncccn2)CC1	-13.8% (inactive)
CC(=O)c1ccc(OC(C)C(=O)OCC(=O)NCCc2ccccc2)cc1 (stereo not given)	7.05% (inactive)
CCCn1c2c(c(=N)c3c1CCC3)CCCC2	44.9% (active)
C/C(=N\NC(N)=S)C1(C)CCCCC1	29.4% (inactive)
Cc1ccc(NC(=O)CSc2nnc(CCCCCNC(=O)OC(C)(C)C)o2)c(C)c1	4.4% (inactive)
COc1cc(C(=O)NC2CCN(C)CC2)ccc1Nc1ncc2c(n1)N(CCc1ccccc1)CCC(=O)N2C	-166% (inactive)
C#Cc1cccc(Nc2nc(NCCOC)nc3ccsc23)c1	5.35% (inactive)
Cc1nn(Cc2ccc(Cl)cc2)c(C)c1NC(=O)c1cc(C(C)C)on1	16% (inactive)
CC(=O)N1CCN(c2ccc(Oc3ccc([N+](=O)[O-])c(C(F)(F)F)c3)cc2)CC1	57.5% (active)
Cc1nnc(SCC(=O)Nc2ccc(Br)cc2)n(N)c1=O	-5.1% (inactive)
C/C(=N\Nc1nc(C)c(C)s1)c1ccc([N+](=O)[O-])cc1	-2.81% (inactive)
O=C(CN1C(=O)NC2(CCCCC2)C1=O)NCCc1c[nH]c2ccccc12	3.42% (inactive)
Cc1ccc(-n2nc(C)c(NC(=O)CCl)c2C)cc1C	-60.3% (inactive)
CC(=O)Oc1ccc(-c2ccc(C(=O)Nc3cccc(S(=O)(=O)N4CCOCC4)c3)cc2)cc1	59.4% (active)
Cc1cc2oc(=O)cc(C)c2cc1NC(=O)CCl	-57.1% (inactive)
O=C(OCC(=O)N1CCN(C(=O)COC(=O)c2ccc(O)cc2O)CC1)c1ccc(O)cc1O	3.8% (inactive)
CC1(C)CC(=O)C=C(c2cccs2)C1	6.36% (inactive)
